Compound activity as filed in PubChem BioAssay.
Sampled rows, rich in hits. Any-hit rate of the full collection: about 10%.
PTEN del growth – growth suppressors of cells with PTEN tumor suppressor deletion. HCT116 PTEN-null viability, CellTiter-Glo, 60 h; hits give low values. viability, % at 10 µM. 140,000 compounds, 1.2% hits. AID 827;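 active means viability at or below a set limit, 4 SD under the median of all tested compounds, cut at about 3.7% in these data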;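 further: PTEN knockout HCT116 line with beta catenin targeted HCT116 as companion control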
INS promoter inh – TRM-6 insulin promoter activity inhibition | TRM-6 cells (human fetal islet line), insulin promoter-eGFP reporter, imaging; reporter expression induced with tamoxifen | inhibition, % at 2 µM | 130,000 compounds, 0.9% hits;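 active means inhibition above the mean plus 3 SD, with well images judged a real hit on visual review, cut at about 60% in these data, passing the limit was not always enough; inconclusive means inhibition over the cutoff but images rejected on review; inactive means inhibition not above the cutoff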
L major viab – reduces viability of Leishmania major promastigotes; resazurin fluorescence viability; inhibition, % at 10 µM; 200,000 compounds, 9% hits; in the data active means inhibition above about 50%;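 further: promastigotes grown with compound for 44 hours at 28 °C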
bCat KO growth – beta-catenin-lacking colon tumor cell growth suppression; HCT116 beta-catenin knockout viability, CellTiter-Glo, 60 h; hits give low values; viability, % at 10 µM; 140,000 compounds, 1.5% hits; AID 818;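 active means viability at or under a set limit, the compound median less 4 SD, cut at about 6% in these data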
p97 ATPase inh – inhibitors of human p97 ATPase; P55072; recombinant p97 ATPase, Kinase-Glo ATP luminescence, 3 h; inhibition, % at 8 µM; 220,000 compounds, 0.42% hits; in the data active means inhibition above about 15%
ROMK primary – human ROMK K+ channel modulation, primary screen; 130,000 compounds, 2% hits; B-score at 10 µM; Tet-inducible ROMK, thallium flux fluorescence; actives lie on both sides; AID 1918; P48048;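 active means signal ratio slope over the read window, or its plate-corrected B-score, at least 3 SD from the plate mean, either direction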;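 further: B-score of the F/F0 ratio slope over 7 to 12 s after thallium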
Target sequence (P48048 whole entry, looked up): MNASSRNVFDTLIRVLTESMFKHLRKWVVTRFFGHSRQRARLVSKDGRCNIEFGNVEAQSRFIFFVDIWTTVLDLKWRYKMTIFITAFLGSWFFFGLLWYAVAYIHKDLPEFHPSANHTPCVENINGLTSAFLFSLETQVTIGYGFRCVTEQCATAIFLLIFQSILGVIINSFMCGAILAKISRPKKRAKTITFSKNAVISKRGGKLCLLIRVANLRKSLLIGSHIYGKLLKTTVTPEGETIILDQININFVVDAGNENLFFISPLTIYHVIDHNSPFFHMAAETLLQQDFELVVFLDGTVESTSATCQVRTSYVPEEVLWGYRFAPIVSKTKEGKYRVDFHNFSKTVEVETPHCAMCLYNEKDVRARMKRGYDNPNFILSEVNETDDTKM
Hits are given with their value; . = inactive; ? = inconclusive; / = not tested or not shown.

SMILES	PTEN del growth	INS promoter inh	L major viab	bCat KO growth	p97 ATPase inh	ROMK primary
COc1cc(Br)cc(CN2CCN(C/C=C/c3ccccc3)CC2)c1O	.	.	88	.	.	/
Cc1nn2c(nc1=O)SCC(c1ccccc1)=N2	.	82	.	.	.	/
Cc1ccc(Nc2nc(-c3sc(NC(=O)c4ccco4)nc3C)cs2)cc1	.	.	61	.	.	/
COc1cc(/C=N/Nc2nc3ccccc3[nH]2)ccc1O	.	.	80	.	.	.
Cc1ccc2nc(C)cc(Nc3ccc4c(c3)OCCO4)c2c1	.	.	100.4	.	.	.
COc1ccc(N=CC2=C(Nc3ccc(OC)cc3)c3c(C)nn(-c4ccccn4)c3CC2)cc1	/	.	100	/	.	.
O=C(Nc1ccccc1)C1=C(O)CC(c2ccc(Cl)cc2)N2CCN=C12 (centres undefined)	.	.	92	.	.	.
N#C/C(=C\c1ccc(OCC(N)=O)cc1)S(=O)(=O)c1ccccc1	/	/	.	/	.	.
COc1cc(/C=N/n2cnnc2)ccc1OCCOc1ccccc1	.	.	.	.	.	.
COc1ccc(-n2c(C)cc(/C=N/Nc3nc(N4CCOCC4)nc(N4CCOCC4)n3)c2C)cc1	.	.	98	.	.	/
COc1ccc(S(=O)(=O)NCC2CCCN(Cc3ccc(C)o3)C2)cc1 (centres undefined)	/	/	.	/	.	.
COc1ccc(CC2(CO)CCN(CC3=CC[C@H]4C[C@@H]3C4(C)C)CC2)cc1	/	/	82	/	.	/
COc1ccc(CS(=O)(=O)CC2(O)CCN(C(=O)c3cccc(C(F)(F)F)c3)CC2)cc1	/	.	.	/	.	.
CS(=O)(=O)N(CC(=O)NCc1ccco1)c1ccc(Cl)c(C(F)(F)F)c1	.	.	76	.	.	.
Nc1c(C(=O)c2ccccc2)sc(Nc2ccccc2)c1S(=O)(=O)c1ccccc1	.	.	95	.	.	.
O=C(Nc1ccc2ccccc2c1)N1CCCN(CCOc2ccccc2)CC1	/	/	/	/	.	/
CCCCC1C2C(=O)N(c3ccc(C)cc3)C(=O)C2ON1c1ccccc1 (centres undefined)	/	/	/	/	.	.
O=C(Nc1cccc2ccccc12)c1ccc([N+](=O)[O-])s1	3.1	.	100	3.9	.	.
Cc1cccc(N2C(=O)C(Oc3ccc(Cl)cc3Cl)C2C=O)c1C (centres undefined)	.	.	100.0	5.2	.	-4.89
COC(=O)c1cc(C)[nH]c2c(C)cc3nc4ccccc4c3c12	/	/	/	/	.	/
CCO/C(=C/c1sc2ccc(OC)cc2[n+]1CCCS(=O)(=O)[O-])CC	.	.	.	.	.	.
Oc1ccccc1N=Nc1nc(-c2ccccc2)c(-c2ccccc2)[nH]1	.	.	100	.	.	.
O=C(Cc1ccc2c(c1)OCCO2)N1CCN(S(=O)(=O)c2cccc(C(F)(F)F)c2)CC1	.	.	.	.	.	.
Cc1ccccc1NC(=S)N(Cc1ccccn1)Cc1ccccc1Cl	/	/	.	/	.	.
CCNc1nc(OC)nc(SCC(=O)Nc2ccccc2)n1	/	/	.	/	.	/
SMILES	PTEN del growth	INS promoter inh	L major viab	bCat KO growth	p97 ATPase inh	ROMK primary
O=C(/C=C/c1ccccc1)N1CCN(CC(O)COc2ccccc2)CC1 (centres undefined)	.	.	78	.	.	/
COc1ccc(C(c2nnnn2C(C)(C)C)N2CCN(c3nc4ccccc4s3)CC2)cc1 (centres undefined)	.	.	57	.	.	/
COCCN1C(=O)/C(=C/c2ccc(N3CCCC3)cc2)SC1=S	/	/	.	/	.	-3.5
CCOC(=O)C(C)(C)N(Cc1ccccc1C)S(=O)(=O)c1ccc(Cl)c([N+](=O)[O-])c1	.	.	99.8	.	.	.
c1ccc(COc2ccc(OCCCCN3CCCC3)cc2)cc1	.	/	92	.	.	/
O=C(c1ccco1)N1CCN(CCCCOc2cccc3ccccc23)CC1	.	.	87.5	.	.	.
O=C1c2cccc3cccc(c23)C(=O)N1CCN1CCN(CC(O)COc2ccc3ccccc3c2)CC1 (centres undefined)	1.2	.	81	1.5	.	/
O=C(c1ccc(S(=O)(=O)Cc2cc(F)ccc2F)c([N+](=O)[O-])c1)N1CCCC1	/	.	.	/	.	.
Cc1ccc2nc(C)cc(NCCO)c2c1	.	.	.	.	.	/
c1ccc(-c2nc(N3CCOCC3)c3ccccc3n2)nc1	3.3	/	99	.	.	/
O=C(CSc1nc2cc(C(F)(F)F)ccc2n1Cc1ccccc1)NC1CCS(=O)(=O)C1 (centres undefined)	.	.	97	.	.	.
O=C(NCc1ccco1)c1cc2ccccc2c(=O)o1	.	78.6	.	.	.	.
O=S(=O)(NCc1ccc(Cl)cc1)c1cccc2cccnc12	/	/	/	/	.	.
CNc1ccc(Br)cc(C(=O)/C=C/c2cccc(OC)c2OC)c1=O	.	.	.	.	.	/
CCOC(=O)c1c(NC(=O)CSc2nc3nc(C)cc(C)n3n2)sc(CC)c1C	.	.	.	.	.	.
C=CCc1ccccc1OCC(O)CNC(C)C (centres undefined)	.	.	.	.	.	/
CCCCCc1ccc(OCCCC[n+]2cccc(C)c2)c(CCCCC)c1	/	.	101	/	.	.
O=[N+]([O-])c1cccc(N/N=C/c2cc([N+](=O)[O-])ccc2O)c1	/	/	.	/	.	.
COc1cc(/C=N/NC(N)=O)ccc1OCC(=O)Nc1cc(C)c(C)cc1Br	/	/	.	/	.	.
Cc1ccccc1OCc1nc2ccccc2c(=O)n1/N=C/c1c[nH]c2ccccc12	.	.	.	.	.	.
OCCN1CCN(Cc2cccc(Oc3ccc(Cl)cc3)c2)CC1	.	.	99	.	.	/
O=C(C1CCN(c2ccc(N3CCOCC3)nn2)CC1)N1CCc2ccccc2C1	.	.	95	.	.	/
Cc1ccc(C(=O)NNC(=S)NC(=O)c2ccc(Cl)cc2)cc1	.	.	64	.	.	/
Cc1cccc(C)c1NC(=O)C(C)c1ccc(-c2ccccc2)c(F)c1 (centres undefined)	.	.	100	.	.	.
Nc1nonc1C(=O)NCCNCc1ccccc1OCc1ccccc1F	.	/	.	.	.	/
SMILES	PTEN del growth	INS promoter inh	L major viab	bCat KO growth	p97 ATPase inh	ROMK primary
CCOC(=O)Cc1csc(/N=C/c2c(O)n(-c3ccccc3C(F)(F)F)c(=O)c3ccccc23)n1	.	.	.	.	.	.
CCOC(=O)N1CCN(Cc2nc(-c3ccc(C)cc3)no2)CC1	.	.	.	.	.	/
CN(C)c1ccc(C(CNS(=O)(=O)c2ccc(F)cc2)c2c[nH]c3ccccc23)cc1 (centres undefined)	.	.	78.6	.	.	/
Cc1ccc2c(SCC(=O)NCc3ccco3)nc(-c3ccc(F)cc3)nc2c1	.	/	.	.	.	/
CCCCN(CCCC)S(=O)(=O)c1c(C)[nH]c(=O)[nH]c1=O	/	73	.	/	.	.
Cc1ccc(NC(=O)c2c(O)c3ccccc3n(C)c2=O)nc1	.	.	71	.	.	/
Cc1ccc(S(=O)(=O)NCC(=O)OCC(=O)Nc2cccc(S(=O)(=O)NC3=NCCCCC3)c2)cc1	/	78	.	/	.	.
O=C(COc1ccc(/C=N/NC(=O)c2cc3ccccc3o2)cc1Cl)Nc1ccccc1	1.5	.	.	2.8	.	/
